A selection: hits, their analogues and other compounds. The true share with any hit is near 2.1%.
PfHsp40 rescue = rescue of PfHsp40-mediated yeast toxicity | S. cerevisiae expressing PfHsp40, growth rescue, ATP luminescence | growth rescue, % at 12.5 µM | 340,000 tested, 0.68% active | AID 504582; in the data active means growth rescue above about 28%, passing the limit was not always enough;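 further: yeast W303a lacking pdr1 and pdr3 grown in galactose medium; growth measured after three days at 30 °C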
PrP 5UTR inh = suppresses PrP 5' UTR mRNA reporter expression | cell-based PrP 5' UTR mRNA reporter, plate reader | inhibition, % (concentration not given with the values) | 340,000 tested, 0.35% active; in the data active means inhibition above about 52%; further: 0 = median of the neutral control wells
VHR inh abs = inhibitors of human VHR1 phosphatase (DUSP3). inhibition, % at 13.3 µM. P51452. recombinant VHR phosphatase, pNPP absorbance. AID 1654. 290,000 tested, 0.52% active; in the data active means inhibition above about 50%
Target sequence (P51452 whole entry, looked up): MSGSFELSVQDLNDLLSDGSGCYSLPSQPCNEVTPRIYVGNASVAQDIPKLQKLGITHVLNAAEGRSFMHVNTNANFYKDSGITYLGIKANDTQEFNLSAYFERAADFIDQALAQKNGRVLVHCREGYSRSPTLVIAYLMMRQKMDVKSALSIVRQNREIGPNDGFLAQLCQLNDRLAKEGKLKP
MazEF act = MazEF (E. coli) toxin RNase activation | AID 504720 | FAM/BHQ RNA-DNA oligo cleavage fluorescence, 5 h | activation, % at 20 µM | P0AE70 | 350,000 tested, 0.32% active; in the data active means activation above about 50%
Target sequence (P0AE70 whole entry, looked up): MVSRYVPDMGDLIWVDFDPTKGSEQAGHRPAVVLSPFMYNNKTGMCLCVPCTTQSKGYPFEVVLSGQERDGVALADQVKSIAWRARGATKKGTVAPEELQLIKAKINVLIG
PrPC surface inh = inhibitors of human cell surface prion protein PrPC; TR-FRET read-out; inhibition, % at 13.8 µM; 370,000 tested, 0.43% active; AID 720596; in the data active means inhibition above about 24%; further: 0% = median of the test wells and 100% = reference compound wells
BJeLR viability = kills HRASV12-expressing BJeLR cells; 300,000 tested, 0.17% active; inhibition, % (no concentration beside the values); BJeLR (HRASV12) viability, CellTiter-Glo ATP luminescence, 48 h; in the data active means inhibition above about 50%
The depositor's hits bear a star.

COc1cc(/C=C2\SC(c3ccc(C)cc3)=NC2=O)cc(OC)c1OC was read as PfHsp40 rescue -0.4, PrP 5UTR inh -25.9, VHR inh abs -0.9, MazEF act 101.6* and BJeLR viability 2.2.
`C=CC[n+]1c(/C=C2\C=Cc3cc(C)ccc3N2CC)ccc2ccccc21` gave PfHsp40 rescue 277.1*, PrP 5UTR inh -27.7, VHR inh abs 19.7, MazEF act 19.5, PrPC surface inh -2.9 and BJeLR viability 26.3.
CC(C)(C)C(O)C(Cc1ccccc1Cl)n1cncn1 (stereo not drawn) was read as PfHsp40 rescue 275.7*, PrP 5UTR inh -1.5, VHR inh abs 23.9, MazEF act 1.3, PrPC surface inh 10.0 and BJeLR viability -12.1.
Cc1ccc(NC(=O)C2C3C=CC4(O3)C2C(=O)N(CCCN2CCCC2)C4C(=O)NC2CCCCC2)cc1Cl (stereo not drawn) was read as PfHsp40 rescue 0.7, PrP 5UTR inh -16.6, VHR inh abs 52.9*, MazEF act 14.7, PrPC surface inh 3.3 and BJeLR viability -1.3.
`O=C(NCc1ccc(Cl)c(Cl)c1)c1cc(C2CCCCN2C(=O)CCc2ccccc2)on1` (stereo not drawn) gave PrPC surface inh 13.9.
Screening O=C(Nc1cccc2ccccc12)c1ccc2sc([C@H]3C[C@H](O)[C@@H](CO)O3)nc2c1 returned PrPC surface inh -13.8.
CCCOc1ccc(CSCCNC(=S)Nc2ccccc2)cc1 was read as PfHsp40 rescue 215.8*, PrP 5UTR inh -15.8, VHR inh abs -4.8, MazEF act -7.5, PrPC surface inh 12.6 and BJeLR viability -3.5.
For CC1CCCC(C)N1CCCNC(=O)c1ccc2c(c1)NC(=O)c1ccccc1S2 (stereo not drawn) the results were PfHsp40 rescue -0.9, PrP 5UTR inh -11.1, VHR inh abs 57.7*, MazEF act 3.9, PrPC surface inh -5.5 and BJeLR viability -0.9.
`NS(=O)(=O)c1ccc(CCNC(=O)CSc2ccc(Cl)cc2)cc1` gave PfHsp40 rescue -0.3, PrP 5UTR inh -27.8, VHR inh abs 17.0, MazEF act -0.6, PrPC surface inh 8.1 and BJeLR viability -1.8.
`Cc1c(C(=O)O)sc2nc(-c3cccs3)cc(C(F)(F)F)c12` gave PfHsp40 rescue 0.0, PrP 5UTR inh -21.8, VHR inh abs 26.3, MazEF act -10.7, PrPC surface inh 5.8 and BJeLR viability -6.8.
For CCCCCCN1CCS(=O)(=O)N(Cc2ccc(OC)cc2)C(C(=O)OC)C1 (stereo not drawn) the results were PrPC surface inh 4.0.
`CCCNC(=O)Nc1ccc2c(c1)OC[C@H](C)N(C(=O)C1CCCCC1)C[C@@H](C)[C@H](OC)CN(C)C2=O` gave PrPC surface inh 1.2.
Screening C=CCC[C@@H](Cc1ccc(F)cc1)C(=O)OC[C@@H]1CCCN1C(=O)[C@@H](CC=C)CC(=O)N[C@@H](CO)Cc1ccccc1 returned PfHsp40 rescue 40.8*, PrP 5UTR inh -12.5, MazEF act 4.6 and PrPC surface inh -6.0.
`C=CCn1c(CNC(=O)c2cccs2)nnc1SCC(=O)c1ccc(Br)cc1` gave PfHsp40 rescue 1.1, PrP 5UTR inh -26.1, VHR inh abs 4.8, MazEF act 70.5*, PrPC surface inh 3.5 and BJeLR viability -5.9.
Screening O=C(c1cccs1)C1CCN(c2ncnc3sccc23)CC1 returned PrPC surface inh 17.5.
CC(=O)Nc1ccc(CN(C)c2c(C)nc3ccc(C(=O)N4CCN(c5ccccc5)CC4)cn23)cc1 was read as PrPC surface inh 1.6.
For CN(CCCC(=O)NCCc1ccccc1)S(=O)(=O)c1ccc([N+](=O)[O-])cc1 the results were PfHsp40 rescue 1.9, PrP 5UTR inh -28.3, VHR inh abs 29.3, MazEF act 8.9, PrPC surface inh -60.5 and BJeLR viability 1.6.
`O=C1C(SCCO)=C(SCCO)C(=O)c2ccccc21` gave PfHsp40 rescue -0.7, PrP 5UTR inh -3.1, MazEF act -9.9 and PrPC surface inh 64.9*.
CC1=C(C(=O)N(C(C)C)C(C)C)CC(CC(=O)NC2CC2)C(=O)N1Cc1ccccc1 (stereo not drawn) was read as PrPC surface inh -3.3.
COc1ccc(/C=C2\SC(c3ccc(C)cc3)=NC2=O)cc1OC was read as PfHsp40 rescue -0.9, PrP 5UTR inh -0.2, VHR inh abs -0.9, MazEF act active, PrPC surface inh -2.3 and BJeLR viability -15.7.
For COc1ccc(S(=O)(=O)N(C)CC(=O)N2CCN(C)CC2)cc1Cl the results were PfHsp40 rescue 0.5, PrP 5UTR inh 7.0, VHR inh abs 52.8*, MazEF act -2.3, PrPC surface inh -4.7 and BJeLR viability 4.8.
Screening C#CCOCCOCCOCCNc1nc(N2CCN(C(=O)CCCCCCCCCCNC(=O)[C@H](CO)n3cc(CCCSC)nn3)CC2)nc(N2CCN(C(=O)CCCCCCCCCCNC(=O)[C@H](CCCCN)n3cc(CCO)nn3)CC2)n1 returned PfHsp40 rescue -2.0, PrP 5UTR inh -19.8, MazEF act -27.1 and PrPC surface inh -4.5.
Screening O=C(CN1CCN(c2ncc(C(F)(F)F)cc2Cl)CC1)NCCNc1ncc(C(F)(F)F)cc1Cl returned PfHsp40 rescue 293.6*, PrP 5UTR inh -10.6, VHR inh abs 5.0, MazEF act -2.8, PrPC surface inh -3.1 and BJeLR viability -10.3.
Screening CC(NNC(=S)N1CCN(c2ccccn2)CC1)c1nccc2ccccc12 (stereo not drawn) returned PfHsp40 rescue 148.6*, PrP 5UTR inh 32.5, MazEF act 8.7 and PrPC surface inh -3.2.
Cc1cc(C)cc(NC(=O)O[C@@H]2CC[C@@]34CCCN3C(=O)CCC[C@H]4C2)c1 was read as PrPC surface inh 6.8.
For Cc1ccc2nc(N3C(=O)C(O)=C(C(=O)c4ccco4)C3c3cccs3)sc2c1 (stereo not drawn) the results were PfHsp40 rescue 0.4, PrP 5UTR inh -43.5, VHR inh abs 7.6, MazEF act 109.8*, PrPC surface inh 2.7 and BJeLR viability -6.7.
CCN1CCN(C(=O)c2ccc3c(c2)N(Cc2ccccc2F)C(=O)c2ccccc2S3(=O)=O)CC1 was read as PfHsp40 rescue -1.1, PrP 5UTR inh 0.7, VHR inh abs -14.6, MazEF act 6.0, PrPC surface inh -7.0 and BJeLR viability 0.1.
Screening COc1ccc(C2/C=C\CN(C(=O)Nc3ccccc3)CC(=O)N2Cc2ccc(F)cc2)cc1 (stereo not drawn) returned PfHsp40 rescue -1.1, PrP 5UTR inh -17.7, VHR inh abs 7.3, MazEF act 3.4, PrPC surface inh -2.4 and BJeLR viability 3.0.
For O=C1NC[C@@H](CCCCN2C[C@H](Cc3ccccc3)N(CCc3ccccc3)C(=O)C2=O)N(CCc2ccccc2)C1=O the results were PrPC surface inh 6.0.

Screening data as filed in PubChem BioAssay.
